Laboratory results taken from PubChem BioAssay.
Calls of active or inactive are those of the source.

Key:
[1] = small molecules captured by biotinylated probe aFSTL3 – biochemical, small-molecule microarray, fluorescence 635/667, stem cell growth factor project, primary screen (AID 1064); conditions: higher = more signal;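 further: measures binding of the biotinylated anti-FSTL3 antibody to printed compounds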
[2] = binders from COS7 lysate, DM2A8 probe, primary screen, torsin A project, cell lysate, small-molecule microarray, fluorescence 635/667 (AID 1065); conditions: higher = more signal, COS7 lysate expressing mutant human TOR1A
[3] = small molecules captured by biotinylated probe aFGF2 – biochemical, small-molecule microarray, fluorescence 635/667, stem cell growth factor project, primary screen (AID 1067); conditions: higher = more signal;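 further: measures binding of biotinylated aFGF2 protein to printed compounds on slides; z-score merges feature fluorescence and signal-to-noise across triplicate slides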
[4] = small molecules captured by biotinylated probe aFGF10 – biochemical, small-molecule microarray, fluorescence 635/667, stem cell growth factor project, primary screen (AID 1071); conditions: higher = more signal;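 further: score merges 667 nm spot intensity and signal to noise from triplicate slides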
[5] = biological target: Neurogenic locus notch homolog protein 2 (Homo sapiens) (UniProt Q04721); test: small molecules binding Notch2 protein – biochemical, small-molecule microarray, 635 nm fluorescence, stem cell growth factors, primary screen (AID 1073); conditions: higher = more signal
[6] = biological target: Pro-neuregulin-1, membrane-bound isoform (Homo sapiens) (UniProt Q02297); test: small molecules binding neuregulin-1 protein – biochemical, small-molecule microarray, fluorescence 635/667, psychiatric disease protein project, primary screen (AID 1075); conditions: NRG1 binding, 635 nm fluorescence, higher = more signal;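 further: score combines 667 nm spot fluorescence with signal to noise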
[7] = tested on: Neuregulin-1 EGF-like domain; test: small molecules binding NRG1 EGF domain – biochemical, small-molecule microarray, 635 nm fluorescence, primary screen (AID 1081); conditions: higher = more signal;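 further: binding of the protein to compounds printed on small-molecule microarray slides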
[8] = FRG1 expression reporter modulators in myotubes – cell-based, C2C12 myotubes, firefly/Renilla luciferase, luminescence, FRG1 inhibition for FSHD, primary screen (AID 1084); conditions: FRG1 promoter luciferase, higher = more signal, called active from +8 up or from −8 down
[9] = small molecules captured by biotinylated probe aFST – biochemical, small-molecule microarray, fluorescence 635/667, stem cell growth factor project, primary screen (AID 1086); conditions: higher = more signal;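 further: score merges 667 nm fluorescence with signal-to-noise of each printed compound spot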
[10] = binders of probe aHhip on microarray, primary screen, stem cell growth factor project, biochemical, small-molecule microarray, fluorescence 635/667 (AID 1087); conditions: higher = more signal;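 further: score merges spot fluorescence at 667nm with spot signal to noise ratio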
[11] = tested on: PRMT1 (protein arginine N-methyltransferase 1); test: small molecules binding arginine methyltransferase PRMT1 – biochemical, small-molecule microarray, 635 nm fluorescence, primary screen (AID 1088); conditions: higher = more signal;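 further: binding of Prmt1 protein to compounds spotted on small-molecule microarray slides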
[12] = growth effects on S. cerevisiae YJM789 – YJM789 clinical isolate, OD600, 24 h, basal, primary screen (AID 1089); conditions: higher = more signal, called active from +8 up or from −8 down;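 further: growth of clinical yeast isolate S. cerevisiae YJM 789 seeded 1000 cells per well; test concentration not given here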
[13] = S. pombe growth modifiers, basal conditions – strain 972, OD600, 24 h, no modulator, primary screen (AID 1090);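 further: basal condition with compound alone and no growth modifier present; test concentration not given here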; conditions: S. pombe 972 growth, higher = more signal, called active from +8 up or from −8 down
[14] = budding yeast growth modifiers under rapamycin – strain BY4716, OD600, 96 h, primary screen (AID 1091); further: test concentration not given here; conditions: S. cerevisiae BY4716 + rapamycin, higher = more signal, called active from +8 up or from −8 down
[15] = biological target: Torsin-1A-interacting protein 2 (Homo sapiens) (UniProt Q8NFQ8); test: small molecules binding lysate-expressed LULL1 – cell lysate, human LULL1 lysate, 635/667 nm fluorescence, primary screen (AID 1092); conditions: small-molecule microarray, hLULL1 lysate binding, 635 nm fluorescence; higher = more signal;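 further: probe is lysate of COS7 cells overexpressing human LULL1; score merges per-feature 667 nm fluorescence with signal-to-noise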
[16] = optical density change of DRC41 E. coli – strain DRC41, OD650, 24 h, E. coli filamentation project, primary screen (AID 1093);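 further: MC1000 strain lacking acrAB efflux and sulA so SOS filamentation is blocked; test concentration not given here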; conditions: E. coli DRC41 growth, higher = more signal, called active from +8 up or from −8 down
[17] = probe aLefty2 binding to arrayed compounds – biochemical, biotinylated probe, 635/667 nm fluorescence, primary screen (AID 1094); conditions: small-molecule microarray, higher = more signal;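 further: score merges spot fluorescence near 667 nm with spot signal-to-noise ratio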
[18] = tested on: Noggin (protein binding on small-molecule microarray); test: small molecules binding Noggin protein – biochemical, 635/667 nm fluorescence, primary screen (AID 1095); conditions: 635 nm fluorescence, higher = more signal;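 further: score merges 667 nm feature fluorescence with signal to noise over triplicate slides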
[19] = biological target: Neurogenic locus notch homolog protein 3 (Homo sapiens) (UniProt Q9UM47); test: small molecules binding NOTCH3 protein – biochemical, 635/667 nm fluorescence, primary screen (AID 1096); conditions: small-molecule microarray, 635 nm fluorescence, higher = more signal
[20] = probe aEGFR binding to arrayed compounds – biochemical, biotinylated probe, 635/667 nm fluorescence, primary screen (AID 1097); conditions: small-molecule microarray, higher = more signal;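 further: probe is a biotinylated anti-EGFR antibody binding compounds printed on slides; score combines fluorescence near 667 nm and signal to noise of each spot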

Sequence of Pro-neuregulin-1, membrane-bound isoform (Homo sapiens) (Q02297 whole entry, looked up, the tested form may be a part, canonical isoform): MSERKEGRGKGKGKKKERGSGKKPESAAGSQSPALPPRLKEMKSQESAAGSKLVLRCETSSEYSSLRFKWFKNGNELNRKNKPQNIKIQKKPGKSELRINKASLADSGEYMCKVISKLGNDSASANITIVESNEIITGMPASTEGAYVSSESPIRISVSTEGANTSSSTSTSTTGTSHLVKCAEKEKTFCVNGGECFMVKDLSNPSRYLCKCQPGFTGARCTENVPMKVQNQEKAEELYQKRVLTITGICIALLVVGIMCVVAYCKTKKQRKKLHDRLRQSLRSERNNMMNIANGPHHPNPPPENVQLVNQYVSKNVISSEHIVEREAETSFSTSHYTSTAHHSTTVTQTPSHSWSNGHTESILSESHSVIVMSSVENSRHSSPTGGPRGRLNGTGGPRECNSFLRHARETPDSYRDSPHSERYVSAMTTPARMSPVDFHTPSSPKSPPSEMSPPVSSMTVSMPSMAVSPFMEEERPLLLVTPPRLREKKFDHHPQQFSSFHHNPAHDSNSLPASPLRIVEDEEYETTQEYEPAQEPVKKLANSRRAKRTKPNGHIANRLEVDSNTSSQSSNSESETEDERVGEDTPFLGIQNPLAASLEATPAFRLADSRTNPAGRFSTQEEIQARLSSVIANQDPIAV
Sequence of Neurogenic locus notch homolog protein 2 (Homo sapiens) (Q04721 whole entry, looked up, canonical isoform): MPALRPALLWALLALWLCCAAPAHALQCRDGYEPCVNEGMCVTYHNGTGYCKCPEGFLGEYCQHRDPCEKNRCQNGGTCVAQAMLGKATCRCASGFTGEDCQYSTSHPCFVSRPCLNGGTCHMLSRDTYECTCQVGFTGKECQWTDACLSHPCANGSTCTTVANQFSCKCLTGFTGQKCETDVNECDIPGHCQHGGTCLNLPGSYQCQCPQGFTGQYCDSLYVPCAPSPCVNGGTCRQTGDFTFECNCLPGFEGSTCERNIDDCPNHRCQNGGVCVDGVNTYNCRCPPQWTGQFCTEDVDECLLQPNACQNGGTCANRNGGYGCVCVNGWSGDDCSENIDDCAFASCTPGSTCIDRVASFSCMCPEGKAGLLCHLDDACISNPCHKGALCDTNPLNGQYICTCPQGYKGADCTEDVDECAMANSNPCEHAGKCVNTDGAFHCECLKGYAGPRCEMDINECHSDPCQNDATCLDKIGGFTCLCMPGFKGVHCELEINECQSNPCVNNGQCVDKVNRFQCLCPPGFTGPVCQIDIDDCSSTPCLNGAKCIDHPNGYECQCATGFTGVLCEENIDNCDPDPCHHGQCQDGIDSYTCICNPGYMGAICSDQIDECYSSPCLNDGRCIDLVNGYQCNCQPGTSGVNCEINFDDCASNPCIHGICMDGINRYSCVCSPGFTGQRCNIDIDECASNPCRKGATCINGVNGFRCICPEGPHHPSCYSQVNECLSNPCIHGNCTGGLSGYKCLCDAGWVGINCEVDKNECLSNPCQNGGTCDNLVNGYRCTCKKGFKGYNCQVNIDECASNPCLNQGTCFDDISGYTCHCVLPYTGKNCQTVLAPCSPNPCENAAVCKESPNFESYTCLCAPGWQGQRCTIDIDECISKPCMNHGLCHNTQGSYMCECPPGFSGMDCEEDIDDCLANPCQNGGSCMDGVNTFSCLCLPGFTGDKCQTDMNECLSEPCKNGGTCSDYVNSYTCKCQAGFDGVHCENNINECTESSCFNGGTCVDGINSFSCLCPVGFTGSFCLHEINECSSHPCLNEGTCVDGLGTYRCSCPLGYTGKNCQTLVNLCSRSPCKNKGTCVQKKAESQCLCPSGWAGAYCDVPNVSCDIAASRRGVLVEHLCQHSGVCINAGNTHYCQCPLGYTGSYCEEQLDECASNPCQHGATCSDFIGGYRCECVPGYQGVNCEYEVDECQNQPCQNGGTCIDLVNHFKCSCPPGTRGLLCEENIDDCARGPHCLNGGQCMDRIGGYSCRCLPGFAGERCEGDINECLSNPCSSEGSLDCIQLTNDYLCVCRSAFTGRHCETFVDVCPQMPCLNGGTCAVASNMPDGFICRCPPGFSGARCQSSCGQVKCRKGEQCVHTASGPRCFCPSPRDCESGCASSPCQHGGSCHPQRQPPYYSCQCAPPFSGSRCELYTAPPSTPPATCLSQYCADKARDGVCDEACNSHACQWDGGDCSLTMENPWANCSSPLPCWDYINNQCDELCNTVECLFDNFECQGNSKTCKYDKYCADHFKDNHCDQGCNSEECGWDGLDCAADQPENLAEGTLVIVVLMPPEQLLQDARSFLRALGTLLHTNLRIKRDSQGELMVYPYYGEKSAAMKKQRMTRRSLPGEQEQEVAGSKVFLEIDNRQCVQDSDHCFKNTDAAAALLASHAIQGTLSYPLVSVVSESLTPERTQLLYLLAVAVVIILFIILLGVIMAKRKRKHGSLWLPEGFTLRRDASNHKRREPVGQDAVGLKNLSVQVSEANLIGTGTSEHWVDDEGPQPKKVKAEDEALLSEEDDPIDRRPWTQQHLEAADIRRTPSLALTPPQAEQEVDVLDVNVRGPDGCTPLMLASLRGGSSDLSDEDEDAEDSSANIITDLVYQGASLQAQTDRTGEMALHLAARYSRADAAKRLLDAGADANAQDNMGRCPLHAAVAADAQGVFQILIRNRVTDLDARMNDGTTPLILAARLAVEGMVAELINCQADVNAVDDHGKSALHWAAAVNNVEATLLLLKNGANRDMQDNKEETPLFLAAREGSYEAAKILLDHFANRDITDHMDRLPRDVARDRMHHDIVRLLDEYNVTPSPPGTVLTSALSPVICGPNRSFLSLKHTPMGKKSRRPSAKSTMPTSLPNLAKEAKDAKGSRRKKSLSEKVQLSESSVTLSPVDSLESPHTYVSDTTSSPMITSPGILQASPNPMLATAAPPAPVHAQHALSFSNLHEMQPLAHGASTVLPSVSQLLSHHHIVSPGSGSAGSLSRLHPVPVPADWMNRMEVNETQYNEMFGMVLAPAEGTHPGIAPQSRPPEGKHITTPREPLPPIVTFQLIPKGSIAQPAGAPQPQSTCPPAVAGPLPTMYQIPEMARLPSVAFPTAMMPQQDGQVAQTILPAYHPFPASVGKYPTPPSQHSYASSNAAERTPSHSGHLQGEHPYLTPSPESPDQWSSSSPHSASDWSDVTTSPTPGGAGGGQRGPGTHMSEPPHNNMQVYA
Sequence of Torsin-1A-interacting protein 2 (Homo sapiens) (Q8NFQ8 whole entry, looked up): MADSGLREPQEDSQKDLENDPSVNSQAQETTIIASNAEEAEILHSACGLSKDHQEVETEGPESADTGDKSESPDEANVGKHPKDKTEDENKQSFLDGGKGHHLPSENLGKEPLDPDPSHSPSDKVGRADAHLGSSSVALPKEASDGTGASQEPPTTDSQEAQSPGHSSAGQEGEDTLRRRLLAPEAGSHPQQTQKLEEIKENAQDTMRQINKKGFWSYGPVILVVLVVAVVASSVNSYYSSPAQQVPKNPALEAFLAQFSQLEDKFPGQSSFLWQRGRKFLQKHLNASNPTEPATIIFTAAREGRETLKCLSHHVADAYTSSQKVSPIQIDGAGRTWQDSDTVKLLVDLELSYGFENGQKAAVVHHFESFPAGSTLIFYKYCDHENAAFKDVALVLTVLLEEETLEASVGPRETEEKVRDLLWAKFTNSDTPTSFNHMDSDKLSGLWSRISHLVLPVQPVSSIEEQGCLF

| SMILES | composite z-score [1] | composite z-score [2] | composite z-score [3] | composite z-score [4] | composite z-score [5] | composite z-score [6] | composite z-score [7] | z-score [8] | composite z-score [9] | composite z-score [10] | composite z-score [11] | z-score [12] | z-score [13] | z-score [14] | composite z-score [15] | z-score [16] | composite z-score [17] | composite z-score [18] | composite z-score [19] | composite z-score [20] |
| --- | --- | --- | --- | --- | --- | --- | --- | --- | --- | --- | --- | --- | --- | --- | --- | --- | --- | --- | --- | --- |
| COCCCNC(=O)[C@@]1(Cc2ccccc2N=[N+]=[N-])N=C(c2ccc(OCCCO)cc2)O[C@H]1c1ccccc1CN=[N+]=[N-] | 0.377 | 0.556 | 0.185 | 1.07 | 1.47 | 1.78 | 1.26 | -0.344 (inactive) | 0.893 | -0.192 | 1.56 | -0.873 (inactive) | 0.553 (inactive) | 6.93 (inactive) | 3.49 | 1.04 (inactive) | 0.235 | -0.0194 | 1.07 | 0.43 |
| C[N+](C)(C)CCCC[C@@H]1NC(=O)[C@@H]2C[C@H](C(=O)O)[C@H](c3cccc(OCCO)c3)N2C1=O | 0.846 | 0.0439 | -0.179 | -0.372 | -0.821 | -0.0567 | 1.1 | -0.112 (inactive) | -0.184 | -0.245 | 0.583 | 0.852 (inactive) | -1.13 (inactive) | 0.167 (inactive) | 0.423 | 0.817 (inactive) | -0.175 | 0.601 | -0.78 | -0.175 |
| C[C@]12C(=O)N(CCCCCO)[C@@H]3C(=O)N(c4ccc(Cl)cc4)CC=CC31O[C@@H]1/C=C\CCCOC(=O)C12 (stereo not given in full) | 0.302 | -1.54 | -0.221 | -1.14 | -0.76 | -0.254 | 0.655 | 0.803 (inactive) | -0.733 | -0.28 | -1.37 | -0.299 (inactive) | -1.14 (inactive) | -0.637 (inactive) | -1.43 | -1.25 (inactive) | -0.0986 | -0.757 | -0.0346 | -0.172 |
| CCOc1cc(C(O)C2C=CC3C(=O)NC(=O)C3N2Nc2ccccn2)ccc1O (stereo not given) | -0.373 | 0.123 | -0.0094 | 0.458 | 0.257 | 0.18 | 0.117 | -0.027 (inactive) | 0.0771 | -0.132 | -0.0438 | 0.128 (inactive) | 1.33 (inactive) | -0.0339 (inactive) | 0.394 | -0.977 (inactive) | -0.0708 | 0.195 | 0.0082 | -0.0947 |
| OCc1ccc(-c2cc[n+](Cc3cccc(OC(F)(F)F)c3)cc2)cc1 | 0.253 | 0.502 | -0.0887 | -0.0076 | 1.4 | 1.48 | 0.946 | 1.41 (inactive) | 0.597 | -0.0994 | 1.26 | -1.54 (inactive) | -19.5 (active) | 5.75 (inactive) | 1.99 | 0.261 (inactive) | 0.353 | 0.876 | 1.05 | -0.0016 |
| O=C1NC(=O)C2C1C=CC(C(O)c1ccc(-c3ccccc3)s1)N2Nc1ccccn1 (stereo not given) | 0.536 | 0.259 | -0.0605 | 0.444 | 1.31 | 1.27 | 0.988 | 0.703 (inactive) | 0.781 | -0.191 | 0.189 | -0.3 (inactive) | 1.01 (inactive) | 0.499 (inactive) | 1.76 | 0.0076 (inactive) | 0.129 | -0.0414 | 0.418 | -0.0085 |
| CC1CC/C=C\[C@H]2OC34C=CCN(c5ccc(Cl)cc5)C(=O)[C@H]3N(C(CO)C(C)C)C(=O)[C@]4(C)C2C(=O)O1 (stereo not given in full) | -0.128 | 1.9 | -0.146 | -0.38 | -0.594 | 1 | 1.47 | 0.51 (inactive) | -0.637 | 0.0373 | -0.538 | 1.04 (inactive) | -0.775 (inactive) | -0.439 (inactive) | 2.25 | -0.304 (inactive) | -0.166 | -0.643 | 0.161 | -0.233 |
| CCOC(=O)C1=CC[C@@H](c2ccc(N(CC)CC)cc2)N(S(=O)(=O)c2ccc(C)cc2)[C@H]1c1ccc([N+](=O)[O-])cc1 | 0.709 | -0.346 | -0.0336 | -0.865 | -0.398 | 0.722 | 0.722 | -0.162 (inactive) | 0.0676 | -0.0237 | 0.554 | -0.673 (inactive) | 0.0534 (inactive) | 2.76 (inactive) | 2.29 | -0.532 (inactive) | 0.415 | -0.796 | 0.206 | -0.0688 |
| CCCCCCCCCCC(O)C1C=CC2C(=O)NC(=O)C2N1Nc1ccccn1 (stereo not given) | 0.444 | -1.14 | -0.0899 | -0.417 | 0.439 | 1 | 0.852 | 1.06 (inactive) | 0.0124 | -0.236 | -0.19 | -20 (active) | -16.2 (active) | -2.6 (inactive) | 1.78 | -15.5 (active) | -0.0654 | -0.894 | 0.243 | -0.14 |
| COCCOC(=O)N1C(=O)[C@@]2(c3cc(C#Cc4ccc(OC)cc4)ccc31)[C@H](C(=O)N1CCc3cc(OC)c(OC)cc3C1)[C@H]1C(=O)O[C@H](c3ccccc3)[C@H](c3ccccc3)N1[C@@H]2c1ccc(O)cc1 | -0.285 | 0.613 | -0.129 | 0.64 | 1.47 | 1.17 | 1.19 | 0.707 (inactive) | -0.0689 | -0.297 | 1.55 | 1.99 (inactive) | 1.71 (inactive) | 2.29 (inactive) | 2 | 1.12 (inactive) | -0.23 | 0.614 | 1.14 | -0.0197 |
